RPL19A-GFP yeast – RPL19A-GFP expression modulators in yeast, primary screen, cell-based, S. cerevisiae, multiplex flow cytometry, MLPCN; S. cerevisiae RPL19A-GFP strain, 3 h; stronger effect = lower value; percent response vs DMSO, % at 10 µM; 330,000 tested, 0.3% active; AID 2025, 2009;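 active means percent response vs DMSO below 50%; inconclusive means fewer than 70 events counted for the yeast strain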;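 further: median channel GFP fluorescence of the barcoded RPL19A-GFP strain; lower means less RPL19A-GFP as with rapamycin TOR inhibition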
AGP1-GFP MLPCN – modulators of AGP1-GFP expression in yeast TOR pathway, primary screen, cell-based, multiplex flow cytometry, S. cerevisiae, MLPCN library; 320,000 tested, 0.02% active; 3 h; GFP as percent of DMSO wells; GFP response vs DMSO, % at 10 µM;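 active means GFP response relative to DMSO above a set limit, near screen average plus 3 SD, cut at about 150% in these data; inconclusive means fewer than 70 cells counted for the yeast strain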;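 further: median GFP channel fluorescence of the gated AGP1 strain per well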
GASC-1 inh – inhibitors of GASC-1 histone demethylase, primary screen, biochemical, fluorescence, DELFIA europium | 330,000 tested, 0.069% active | inhibition, % at 2.35 µM | GST-JMJD2C(1-420) H3K9me3 demethylation | AID 2099, 2009 | Lysine-specific demethylase 4C (Homo sapiens), Q9H3R0;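 active means more than half of a compound's replicate wells show inhibition beyond 50%, single wells judged on their own value; inconclusive means some, but no more than half, of replicates pass 50% inhibition; inactive means no replicate passes 50% inhibition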;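 further: signal counts dimethyl H3K9 product captured on neutravidin plate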
Target sequence (Q9H3R0 1-420 limits assumed): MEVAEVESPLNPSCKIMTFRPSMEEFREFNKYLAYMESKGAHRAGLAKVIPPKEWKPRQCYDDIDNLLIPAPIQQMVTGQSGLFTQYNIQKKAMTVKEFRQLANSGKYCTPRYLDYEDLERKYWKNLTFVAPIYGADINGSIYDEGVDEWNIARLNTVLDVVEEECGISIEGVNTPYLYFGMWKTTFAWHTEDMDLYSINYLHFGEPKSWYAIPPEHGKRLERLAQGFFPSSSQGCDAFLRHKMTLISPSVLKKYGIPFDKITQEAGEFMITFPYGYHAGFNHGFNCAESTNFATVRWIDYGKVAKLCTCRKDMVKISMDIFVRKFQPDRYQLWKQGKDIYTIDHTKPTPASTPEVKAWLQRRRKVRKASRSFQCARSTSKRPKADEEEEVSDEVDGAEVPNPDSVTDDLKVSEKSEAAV
LAP4-GFP MLPCN – modulators of LAP4-GFP expression in yeast, primary screen, S. cerevisiae, multiplex flow cytometry, MLPCN library; GFP response vs DMSO, % at 10 µM; 3 h; median GFP as percent of DMSO wells; AID 2023, 2009; 320,000 tested, 0.34% active;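 active means GFP response vs DMSO above a set limit, about the screen mean plus 3 SD, cut at about 150% in these data; inconclusive means under 70 cell events counted for the yeast strain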
MEP2 TOR yeast – modulators of MEP2-GFP levels in yeast, primary screen, S. cerevisiae, multiplex flow cytometry, MLPCN library; GFP response vs DMSO, % at 10 µM; 330,000 tested, 0.51% active; AID 2016, 2009; S. cerevisiae MEP2-GFP strain, 3 h; 100% = DMSO control level;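 active means GFP response versus DMSO above a set limit, roughly screen mean plus 3 SD, cut at about 180% in these data; inconclusive means fewer than 70 cells counted for a yeast strain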;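 further: median GFP fluorescence of the barcode-gated MEP2-GFP cells per well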
CIT2 TOR yeast – modulators of CIT2-GFP expression in yeast, primary screen, S. cerevisiae, GFP fusion, multiplex flow cytometry, MLPCN library; 320,000 tested, 0.065% active; S. cerevisiae CIT2-GFP strain, 3 h; 100 means same as DMSO wells; GFP response vs DMSO, % at 10 µM;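 active means GFP response relative to DMSO above a set limit, near the screen mean plus 3 SD, cut at about 150% in these data; inconclusive means Fewer than 70 cells measured for a yeast strain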;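 further: ratio of well median GFP fluorescence to mean of DMSO wells on the plate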
Each line names hits and unclear results; the compound was inactive in the other large screens; [ ] = another dose, or the depositor's remark. Shown are actives, neighbours in structure and some others; about 0.97% of the full set was active somewhere.

COc1ccc(C(=O)NCCCn2cccn2)cc1OC1CCN(C(C)=O)CC1	none (no result: RPL19A-GFP yeast, AGP1-GFP MLPCN, LAP4-GFP MLPCN, MEP2 TOR yeast, CIT2 TOR yeast)
Cc1cc(NC(=O)c2cccc(S(=O)(=O)N3CCOCC3)c2)no1	RPL19A-GFP yeast 39.7[may fluoresce violet], MEP2 TOR yeast 536.3[may fluoresce violet], CIT2 TOR yeast inconclusive (no result: AGP1-GFP MLPCN)
c1ccc2c(c1)CCc1ccccc1C2=C1CCNCC1	none (no result: AGP1-GFP MLPCN, LAP4-GFP MLPCN, CIT2 TOR yeast)
Cc1ccc(C#N)c(SCCN2CCCCC2)n1	none
COc1cc(OC)c(C(=O)OCC(=O)N2CCOCC2)cc1OC	none
COc1ccccc1N1CCN(C(=O)CSc2nc3ccccc3o2)CC1	none
CCOC(=O)NC1Cc2ccccc2C1Sc1ccccn1 (centres undefined)	none
CC(=O)Nc1ccc(NC(=O)C/C(C)=N/NC(=O)COc2cc(C)c(Br)cc2Br)cc1	none
Clc1ccc(OCCSc2nnnn2C2CCCCC2)cc1	MEP2 TOR yeast 236[may fluoresce violet], CIT2 TOR yeast inconclusive (no result: AGP1-GFP MLPCN)
CC1C(=O)N(Cc2ccc([N+](=O)[O-])cc2)c2ccccc2N1C(=O)C1CC1 (centres undefined)	GASC-1 inh 60
OCC[C@@H]1C[C@H](O)[C@@H](O)[C@]2(CCc3ccccc3CO2)O1	none
Nc1nc(NCCOCCO)nc(Nc2cccc(F)c2)c1[N+](=O)[O-]	none
CCOC(=O)c1ccc(N2C=C(C(=O)OC)C(c3ccc(OC)c(O)c3)C(C(=O)OC)=C2)cc1	RPL19A-GFP yeast 49.1[may fluoresce violet], MEP2 TOR yeast 769.1[may fluoresce violet], CIT2 TOR yeast inconclusive
C=C(C)[C@H]1CC=C(C)/C(=N/NC(=O)CNc2ccccc2OC)C1	RPL19A-GFP yeast 31[may fluoresce violet], AGP1-GFP MLPCN inconclusive, MEP2 TOR yeast 223[may fluoresce violet], CIT2 TOR yeast inconclusive
O=C(NCCCN1CCOCC1)c1cccc(S(=O)(=O)N2CCOCC2)c1	AGP1-GFP MLPCN active[may fluoresce green], LAP4-GFP MLPCN active[may fluoresce green], MEP2 TOR yeast active[may fluoresce green], CIT2 TOR yeast active[may fluoresce green]
O=C(CCC1CCCCC1)NCCS(=O)(=O)N1CCN(c2ccccc2)CC1	none
O=S1(=O)N=C2CCCN2C(c2ccc(F)cc2)N1 (centres undefined)	none
Cc1ccc(/C=C/C(=O)NC2CCCCCCC2)o1	LAP4-GFP MLPCN 170
COc1ccc(-c2c(C(C)=O)c(C)nc3sc4c(=N)n(N)cnc4c23)cc1	none
CCOC(=O)C1=C(c2ccccc2)NC(SCC(=O)Nc2ccc(C)cc2)=C(C#N)C1c1ccco1 (centres undefined)	RPL19A-GFP yeast 19.0[may fluoresce violet], AGP1-GFP MLPCN inconclusive, MEP2 TOR yeast 271.0[may fluoresce violet], CIT2 TOR yeast inconclusive
Cc1c(C)c2ccc(OCC(=O)Nc3cccnc3)cc2oc1=O	RPL19A-GFP yeast 15[may fluoresce violet], AGP1-GFP MLPCN inconclusive, MEP2 TOR yeast 182[may fluoresce violet], CIT2 TOR yeast inconclusive
Cc1ccsc1C(=O)NCCc1ccc(S(N)(=O)=O)cc1	none
O=C1C(Br)=Cc2cccc3cccc1c23	RPL19A-GFP yeast 35[may fluoresce violet], AGP1-GFP MLPCN inconclusive, MEP2 TOR yeast 389[may fluoresce violet], CIT2 TOR yeast inconclusive
Cc1cccc2cc(C#N)c(SCCN3CCCCC3)nc12	GASC-1 inh 102
COc1cc(C(=O)NCc2nnc(SCC(=O)Nc3cc(C)on3)o2)cc(OC)c1OC	none
Cc1cc(C)c2c(N)c3cccc(C)c3nc2n1	MEP2 TOR yeast 321.8[may fluoresce violet], CIT2 TOR yeast inconclusive
Cc1cc(C(=O)Nc2ccc3ccccc3c2)oc1C	MEP2 TOR yeast 236[may fluoresce violet], CIT2 TOR yeast inconclusive
Cc1ccc(S(=O)(=O)NCCCCCC(=O)Nc2c(C)n(C)n(-c3ccccc3)c2=O)cc1	RPL19A-GFP yeast 37[may fluoresce violet], AGP1-GFP MLPCN inconclusive, MEP2 TOR yeast 251[may fluoresce violet], CIT2 TOR yeast inconclusive
O=C(NCC(=O)N1CCN(C/C=C/c2ccccc2)CC1)c1ccc(OC(F)F)cc1	none
O=C(Nc1ccc2[nH]c(=O)[nH]c2c1)c1ccc([N+](=O)[O-])o1	none
Nc1cccc2c1C(=O)N(C(=O)/C=C/c1ccc(F)cc1)C2=O	LAP4-GFP MLPCN 206[may fluoresce violet], CIT2 TOR yeast inconclusive
COc1ccc(NC(=O)CC(=O)Nc2ccc(OC)cc2OC)c(OC)c1	none
O=C(CN1C(=O)CSc2ccc(S(=O)(=O)N3CCOCC3)cc21)NCCCN1CCOCC1	RPL19A-GFP yeast 22.6[may fluoresce violet], AGP1-GFP MLPCN inconclusive, LAP4-GFP MLPCN inconclusive, MEP2 TOR yeast inconclusive, CIT2 TOR yeast inconclusive
CC(C)C[C@H](N)C(=O)N1CCC(C(=O)N[C@H](C(=O)NC(C)c2ccccc2)C(C)C)CC1 (some centres undefined)	RPL19A-GFP yeast 15[may fluoresce violet], AGP1-GFP MLPCN inconclusive, MEP2 TOR yeast 247[may fluoresce violet], CIT2 TOR yeast inconclusive
CC(C)CN=Cc1c(O)c([N+](=O)[O-])cc2oc3c(c12)CCCC3	LAP4-GFP MLPCN 173
N#C/C(=C/c1ccc(N2CCOCC2)o1)c1ccc(Cl)cc1	LAP4-GFP MLPCN 161.4
CC1CCCC(C(=O)OCc2ccccc2)N1 (centres undefined)	none
COc1ccccc1N1CCN(C(=O)CSc2nnc(NC(=O)C3CC3)s2)CC1	none
Cc1noc(C)c1S(=O)(=O)Nc1cccc(CO)c1	CIT2 TOR yeast 152[may fluoresce green]
Cc1ccc(C(C(=O)NC2CCCCC2)N(CCCN2CCOCC2)C(=O)c2snc(C(N)=O)c2N)cc1 (centres undefined)	RPL19A-GFP yeast 41.4, MEP2 TOR yeast 181.5
CC(=O)c1cccc(NC(=O)C(C)OC(=O)CCc2nc3ccccc3c(=O)[nH]2)c1 (centres undefined)	none
Cc1[nH]c(C)c(S(=O)(=O)N2CCN(c3ccccc3)CC2)c1C(=O)N1CCCCC1	RPL19A-GFP yeast 47.3[may fluoresce violet], AGP1-GFP MLPCN inconclusive, MEP2 TOR yeast 509.4[may fluoresce violet], CIT2 TOR yeast inconclusive
CCCCCNc1nc(-c2ccccc2)cs1	MEP2 TOR yeast 238.4[may fluoresce violet], CIT2 TOR yeast inconclusive (no result: AGP1-GFP MLPCN)
CC(C)c1nnc(SCC(=O)N2CCc3ccccc32)n1C	LAP4-GFP MLPCN 156 (no result: AGP1-GFP MLPCN)
Cc1ccc(NC(=O)/C(C#N)=C/c2ccc(C)s2)c(C)c1	AGP1-GFP MLPCN inconclusive, MEP2 TOR yeast 467.7[may fluoresce violet], CIT2 TOR yeast inconclusive
O=c1[nH]ncc2c3ccccc3n(Cc3cccc(Cl)c3)c12	none
CCOC(=O)N1CCN(C(=O)CNC(=O)c2nn(-c3ccc(OC)c(Cl)c3)c(=O)c3ccccc23)CC1	none
Cc1ccc(/C=N/NC(=O)NC2CCCCC2)o1	none
O=C(CN(C(=O)CCC(=O)Nc1ccccn1)C1CCCC1)NCc1ccc(F)cc1	none
O=C1C2CC=CCC2C(=O)N1Cc1ccccc1 (centres undefined)	none
CCN(c1cccc(C)c1)S(=O)(=O)c1cc(CN2C(=O)c3cccnc3C2=O)ccc1OC	none
CC(C)C[C@H](NC(=O)OC(C)(C)C)C(=O)N1CCC(C(=O)O)CC1	RPL19A-GFP yeast 41.7[may fluoresce violet], AGP1-GFP MLPCN inconclusive, MEP2 TOR yeast 370.6[may fluoresce violet], CIT2 TOR yeast inconclusive

High-throughput results as filed in PubChem.
